This is an account of results in the supplement of paper PMC9492666.

Where a name gives a salt, the structure may show the parent alone.

The subject of experiment [1] is HCC1937. The experiment can be described thus: relative cell viability, compound alone, vs DMSO (fraction of DMSO control); higher = less growth inhibition. Particulars: 72 h.
For experiment [2], the system named is MDA-MB-231. The description is as above. Conditions: 72 h.
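Note: viability read out with the CCK-8 kit in 96-well plates, screening a set of 303 compounds acting on lipid metabolism targets.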

As for `CN1CCN(c2ccc(/C=C(\C#N)c3ccccc3Br)cc2)CC1` [DG172 (dihydrochloride)], the relative cell viability in experiment [1] came to 0.933; in experiment [2], 0.965.
Taken in the same sequence, the figures for `CCCCCCCCCCCCCCCC(=O)NCCO` [Palmidrol] were 1.39 and 1.13.
On to `COc1ccc2c(c1)c(CC(=O)O)c(C)n2C(=O)c1ccc(Cl)cc1` [Indometacin], for which the relative cell viability in experiment [1] came to 1.28; in experiment [2], 0.842.
For `Cc1ccc(Oc2nc3cc(-c4ccc(-c5ccccc5)cc4)c(Cl)cc3[nH]2)cc1C(=O)O` the same measures were 0.95 and 0.92.
`Cc1c2c(=O)n(-c3ccccc3Cl)[nH]c2cc(=O)n1Cc1ccccn1`: the relative cell viability in experiment [1] stood at 0.973; in experiment [2], 1.07.
Turning to `Cc1nc2ccc(C(=O)N3CCC4(CC3)CC(=O)c3c(cnn3C(C)C)C4)cc2[nH]1`, the relative cell viability in experiment [1] amounted to 0.71; in experiment [2] it was 0.859.
For `O=C(CN1CCN(C(=O)c2ccco2)CC1)Nc1cc(C(F)(F)F)ccc1Cl` the same measures were 0.767 and 0.892.
Regarding `COc1cc(O)c2c(c1)O[C@H](c1ccc(O)cc1)CC2=O` [Sakuranetin], the relative cell viability in experiment [1] amounted to 0.627; in experiment [2], 0.941.
For `CC1=C(/C=C/C(C)=C/C=C/C(C)=C/C=C/C=C(C)/C=C/C=C(C)/C=C/C2=C(C)C(=O)[C@@H](O)CC2(C)C)C(C)(C)C[C@H](O)C1=O` [Astaxanthin] the same measures were 1.01 and 1.13.
As to `O=C(c1ccc(NS(=O)(=O)c2cccc3cccnc23)cc1)N1CCN(CC2CC2)CC1` [Mitapivat], the relative cell viability in experiment [1] is 0.95; in experiment [2], 0.935.
Consider `CCOc1cc(CC(=O)N[C@@H](CC(C)C)c2ccccc2N2CCCCC2)ccc1C(=O)O` [Repaglinide], for which the relative cell viability in experiment [1] is 1.02; in experiment [2], 0.938.
Taken in the same sequence, the figures for `CC(C)(Oc1ccc(C2CC2(Cl)Cl)cc1)C(=O)O` (configuration not stated) [Ciprofibrate] were 1.15 and 0.937.
In the case of `C[N+](C)(C)CC(O)CC(=O)[O-]` (stereo not drawn) [L(-)-Carnitine], the relative cell viability was 0.738 in experiment [1] and 0.876 in experiment [2].
In the case of `CCC(=O)Nc1cccc(Oc2nc(Nc3ccc(N4CCN(C)CC4)cc3OC)ncc2Cl)c1`, the figures for the relative cell viability in experiment [1] and in experiment [2] were 0.48 and 0.559, respectively.
For `CC(=O)Nc1nc(C)c(S(=O)(=O)Nc2ccc(C(O)(C(F)(F)F)C(F)(F)F)cc2)s1`, the relative cell viability in experiment [1] is 1.29; in experiment [2], 1.24.
Regarding `O=c1c(O[C@@H]2O[C@H](CO)[C@@H](O)[C@H](O)[C@H]2O)c(-c2ccc(O)cc2)oc2cc(O)cc(O)c12` [Astragalin], the relative cell viability in experiment [1] is 0.937; in experiment [2], 0.984.
`N#Cc1c(O)c2c(-c3ccc(-c4ccccc4O)cc3)csc2[nH]c1=O`: the relative cell viability in experiment [1] was 0.719; in experiment [2] it was 0.907.
On to `C=C(C)[C@@H]1CC[C@]2(CO)CC[C@]3(C)[C@H](CC[C@@H]4[C@@]5(C)CC[C@H](O)C(C)(C)[C@@H]5CC[C@]43C)[C@@H]12` [Betulin], for which the relative cell viability in experiment [1] is 0.886; in experiment [2], 0.907.
For the molecule `COc1ccc(-c2coc3cc(O)cc(O)c3c2=O)cc1` [Biochanin A], the relative cell viability came to 0.813 in experiment [1] and 0.729 in experiment [2].
`C=CCc1ccc(O)c(-c2cc(CC=C)ccc2O)c1` [Magnolol]: the relative cell viability is 1 in experiment [1] and 0.968 in experiment [2].
For the molecule `Cc1cc(C)c(S(=O)(=O)Nc2cccc(C(F)(F)F)c2)c(C)c1`, the relative cell viability in experiment [1] was found to be 1.12; in experiment [2] it was 1.18.
Turning to `COc1cc(F)c(C(C)C)cc1-c1ccc(C(F)(F)F)cc1CN1C(=O)O[C@H](c2cc(C(F)(F)F)cc(C(F)(F)F)c2)[C@@H]1C` [Anacetrapib], the results for the relative cell viability in experiment [1] and in experiment [2] were 0.72 and 0.877, respectively.
Taken in the same sequence, the figures for `Cn1nc(C(=O)N(Cc2ccccc2)Cc2ccc(C(=O)O)cc2)c2c1-c1cc(Cl)ccc1OC2` [Nidufexor] were 0.937 and 0.932.
On to `COC(=O)CN(c1ccc(CN(c2ccc(OCc3ccc(C)cc3)c(C(=O)OC)c2)S(=O)(=O)Cc2ccccc2)cc1)S(C)(=O)=O`, for which the relative cell viability in experiment [1] turned out to be 0.894; in experiment [2], 0.921.
For the molecule `O=C(Nc1ccccc1)N1CCN(c2nc(-c3ccccc3)ns2)CC1`, the relative cell viability came to 0.807 in experiment [1] and 0.821 in experiment [2].
Taken in the same sequence, the figures for `C[C@]12C=CC(=O)N[C@@H]1CC[C@@H]1[C@@H]2CC[C@]2(C)[C@@H](C(=O)Nc3cc(C(F)(F)F)ccc3C(F)(F)F)CC[C@@H]12` [Dutasteride] were 0.798 and 0.777.
Take `CC[C@H](C)C(=O)O[C@H]1CCC=C2C=C[C@H](C)[C@H](CC[C@@H]3C[C@@H](O)CC(=O)O3)[C@H]21` [Mevastatin]: the relative cell viability in experiment [1] was 0.819; in experiment [2], 0.548.
For the molecule `CC(C)(C)NC(=O)[C@H]1CC[C@H]2[C@@H]3CC[C@H]4NC(=O)C=C[C@]4(C)[C@H]3CC[C@]12C` [Finasteride], the relative cell viability was determined as 1.17 in experiment [1] and 0.934 in experiment [2].
For `O=C(CCCCCCCC(=O)NCCO)NCCO` [Adelmidrol] the same measures were 1.16 and 1.04.
For `Cc1cc([N+](=O)[O-])ccc1NS(=O)(=O)c1cc(Cl)ccc1Cl` the same measures were 0.579 and 0.795.
Taken in the same sequence, the figures for `Cc1c(C(=O)NN2CCOCC2)nn(-c2ccc(Cl)cc2Cl)c1-c1ccc(I)cc1` were 0.645 and 0.817.
